Structures are written as SMILES. Calls of active or inactive are those of the source. Rule for the calls: active = hit-call score of the fitted dose curve at least 0.9, where 1 is the maximum; inactive = score below 0.9.

The target in test [1] is Transcription factor E2F1 (Homo sapiens) (UniProt Q01094). Description: ATG_E2F_CIS: Attagene CIS-FACTORIAL HepG2 Assay for human E2F Transcription Factor 1 (AID 2282935). To be noted: HepG2 Attagene cis-reporter, E2F reporter RNA transcripts; actives raise or lower the signal. The method, boiled down:
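Transient MRTU transfection of HepG2; 24 h compound exposure; RNA → oligo(dT) RT → PCR → FAM label → HpaI cut → CE fluorescence. Gain/loss of signal fit against DMSO.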

Test [2] is described as follows: ATG_E_Box_CIS: Attagene CIS-FACTORIAL HepG2 Assay for human Enhancer Box (E-box) (AID 2282936). The conditions noted are these: HepG2 E-box cis-reporter transcription, actives raise or lower the signal. A digest of the protocol:
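Transiently transfected HepG2, endogenous TF-driven reporters, 24 h dosing. Readout: RT-PCR plus capillary electrophoresis of fluorescent reporter fragments. Gain or loss of signal fitted bidirectionally against DMSO baseline.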

The nature of test [3]: ATG_M_61_CIS: Attagene CIS-FACTORIAL HepG2 Assay for M61 Transcription Factor (Internal Marker) (AID 2282937). To be noted: HepG2 Attagene CIS-FACTORIAL M61 internal marker reporter; actives raise or lower the signal. The method, boiled down: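 Human liver HepG2, transient MRTU transfection (cis promoter elements), 24 h compound. Total RNA → oligo(dT) RT → PCR → FAM label → HpaI → CE. Internal background marker; bidirectional fitting, DMSO = baseline.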

Test [4] in a line: ATG_EGR_CIS: Attagene CIS-FACTORIAL HepG2 Assay for human Early Growth Response 1 (EGR1) (AID 2282938). The conditions noted are these: HepG2 Attagene CIS-FACTORIAL EGR reporter mRNA; actives raise or lower the signal. The method, boiled down:
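Transient transfection of human HepG2 with multiple cis-regulated reporter units, chemical exposure 24 h, total RNA isolated. Reverse transcription, PCR, fluorescent labelling and capillary electrophoresis quantify reporter transcripts; activity fitted bidirectionally against DMSO.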

Test [5] in a line: ATG_M_19_CIS: Attagene CIS-FACTORIAL HepG2 Assay for M19 Transcription Factor (Internal Marker) (AID 2282939). To be noted: HepG2 Attagene CIS-FACTORIAL M19 internal marker reporter; actives raise or lower the signal. The method, boiled down:
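HepG2, MRTU transient transfection, 24 h dosing. Total RNA → RT-PCR → 6-FAM primer extension → HpaI digest → CE fluorescence. Bidirectional curve fit, DMSO negative control.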

Test [6] in a line: ATG_ERE_CIS: Attagene CIS-FACTORIAL HepG2 Assay for Estrogen Response Element (ERE) (AID 2282940). To be noted: HepG2 ERE cis-reporter, Attagene RNA transcript; actives raise or lower the signal. A digest of the protocol:
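After a 24 h chemical treatment, RNA from reporter-transfected HepG2 cells is reverse-transcribed, PCR-amplified and fluorescently labelled. Fragments separated by capillary electrophoresis give reporter signal; DMSO serves as negative control.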

The nature of test [7]: ATG_Ets_CIS: Attagene CIS-FACTORIAL HepG2 Assay for human Erythroblast Transformation Specific (ETS) (AID 2282941). To be noted: HepG2 ETS cis-reporter transcription, actives raise or lower the signal. A digest of the protocol:
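RT-PCR/capillary electrophoresis fluorescence read-out of reporter mRNA; HepG2 transient multi-reporter transfection; 24 h compound exposure; gain or loss of signal fitted bidirectionally relative to DMSO.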

The target of test [8] is Hepatocyte nuclear factor 3-beta (Homo sapiens) (UniProt Q9Y261). As to the kind of experiment: ATG_FoxA2_CIS: Attagene CIS-FACTORIAL HepG2 Assay for human Forkhead box A2 (FOXA2) (AID 2282942). The conditions noted are these: HepG2 cis-reporter transcription factor activity, 24 h; actives raise or lower the signal. The method, boiled down:
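Transient MRTU transfection of HepG2 liver cells; 24 h treatment; total RNA → oligo(dT) RT → PCR → FAM primer extension → HpaI cut → CE. Bidirectional fit vs DMSO.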

Test [9] in a line: ATG_FoxO_CIS: Attagene CIS-FACTORIAL HepG2 Assay for human Forkhead box O (FoxO) (AID 2282943). To be noted: HepG2 Attagene cis-reporter, FoxO element, mRNA; actives raise or lower the signal. A digest of the protocol:
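HepG2 cells transiently transfected with cis-element-driven reporter units report endogenous FoxO activity. After 24 h chemical exposure, reporter mRNA quantified by RT-PCR, fluorescent labeling, HpaI digestion and capillary electrophoresis; bidirectional fit versus DMSO.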

The nature of test [10]: ATG_GATA_CIS: Attagene CIS-FACTORIAL HepG2 Assay for human GATA Binding Protein (AID 2282944). The conditions noted are these: HepG2 GATA cis-element reporter, Attagene multiplex mRNA; actives raise or lower the signal. The method, boiled down: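 Cells: HepG2, transiently transfected with cis-regulated reporter transcription units. Exposure: 24 h. Detection: RT-PCR plus capillary electrophoresis of FAM-labeled fragments. Analysis: bidirectional, DMSO as baseline.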

The nature of test [11]: ATG_GLI_CIS: Attagene CIS-FACTORIAL HepG2 Assay for human Zinc Finger Protein GLI1 (AID 2282945). To be noted: HepG2, Attagene cis-factorial reporter mRNA, GLI element; actives raise or lower the signal. A digest of the protocol: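 Transiently transfected HepG2 cells report endogenous transcription factor activity via cis-element-driven reporter units. After 24 h compound exposure, reporter mRNA was measured by RT-PCR with capillary electrophoresis; bidirectional fitting against DMSO baseline.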

Test [12] deals with Bile acid receptor (Homo sapiens) (UniProt Q96RI1). As to the kind of experiment: ATG_IR1_CIS: Attagene CIS-FACTORIAL HepG2 Assay for human Nuclear Receptor Subfamily 1 Group H Member 4 (NR1H4), IR1 submotif (AID 2282946). The conditions noted are these: IR1 reporter transcription, actives raise or lower the signal. The method, boiled down:
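Fluorescence of capillary-separated, HpaI-digested RT-PCR reporter products gave IR1-element mRNA induction in HepG2 cells 24 h after dosing. Endogenous transcription factors drove the cis-regulated reporters; activity was fitted bidirectionally against DMSO.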

The nature of test [13]: ATG_GRE_CIS: Attagene CIS-FACTORIAL HepG2 Assay for human Glucocorticoid Response Elements (GRE) (AID 2282947). The conditions noted are these: HepG2 GRE cis-reporter, Attagene multiplex mRNA; actives raise or lower the signal. A digest of the protocol:
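Read-out: fluorescent reporter-transcript fragments separated by capillary electrophoresis after RT-PCR. Transiently transfected HepG2 cells carrying cis-element-driven reporter units were dosed for 24 h; gain or loss of signal fitted against DMSO control.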

Test [14] in a line: ATG_ISRE_CIS: Attagene CIS-FACTORIAL HepG2 Assay for human Interferon Regulatory Factor 1 (IRF1) binding to an Interferon-Stimulated Response Element (ISRE) (AID 2282948). The conditions noted are these: HepG2 ISRE cis-reporter (Attagene), mRNA transcription readout; actives raise or lower the signal. A digest of the protocol: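 Read-out: fluorescent RT-PCR products resolved by capillary electrophoresis, reporting endogenous transcription factor activity via ISRE-driven reporter mRNA in transfected HepG2 cells dosed for 24 h; gain or loss fitted relative to DMSO.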

Test [15] can be described thus: ATG_M_32_CIS: Attagene CIS-FACTORIAL HepG2 Assay for M32 Transcription Factor (Internal Marker) (AID 2282949).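 Note: background control marker of the multiplexed CIS panel rather than a real target.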 The conditions noted are these: HepG2 Attagene cis-factorial M32 reporter, mRNA; actives raise or lower the signal. A digest of the protocol: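 Using DMSO as baseline, bidirectional curve fits were applied to reporter mRNA signals. These came from transiently transfected HepG2 cells exposed for 24 h, with RNA analysed by RT-PCR, FAM primer extension, HpaI digestion and CE.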

The nature of test [16]: ATG_M_06_CIS: Attagene CIS-FACTORIAL HepG2 Assay for M06 Transcription Factor (Internal Marker) (AID 2282950). The conditions noted are these: HepG2 Attagene CIS-FACTORIAL M06 internal marker reporter; actives raise or lower the signal. A digest of the protocol: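 Measured 24 h post-dosing in transiently transfected HepG2 cells, this internal-marker endpoint reports reporter mRNA via RT-PCR with fluorescent primer extension and capillary electrophoresis. DMSO served as negative control and baseline for bidirectional fitting.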

For test [17], the target named is Hypoxia-inducible factor 1-alpha (Homo sapiens) (UniProt Q16665). As to the kind of experiment: ATG_HIF1a_CIS: Attagene CIS-FACTORIAL HepG2 Assay for human Hypoxia Inducible Factor 1 (HIF1A) (AID 2282951). The conditions noted are these: HepG2 Attagene cis-factorial HIF1a reporter transcription; actives raise or lower the signal. A digest of the protocol:
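Transient MRTU transfection of human HepG2 liver cells, 24 h compound treatment, then total RNA isolation, oligo(dT) reverse transcription, PCR amplification, fluorescent labelling and capillary electrophoresis of reporter fragments. Gain or loss relative to DMSO.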

The target of test [18] is Hepatocyte nuclear factor 6 (Homo sapiens) (UniProt Q9UBC0). As to the kind of experiment: ATG_HNF6_CIS: Attagene CIS-FACTORIAL HepG2 Assay for human Hepatocyte Nuclear Factor 6 (HNF6) (AID 2282952). The conditions noted are these: HepG2 Attagene cis-factorial HNF6 reporter transcription; actives raise or lower the signal. The method, boiled down:
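Readout: fluorescent reporter-transcript fragments resolved by capillary electrophoresis after RT-PCR, reflecting endogenous factor activity in transfected HepG2. Exposure 24 h. Gain or loss of signal fitted bidirectionally against DMSO.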

Test [19] can be described thus: ATG_MRE_CIS: Attagene CIS-FACTORIAL HepG2 Assay for human Metal Responsive Element (MRE) (AID 2282954). The conditions noted are these: HepG2 MRE cis-reporter transcription, Attagene multiplex; actives raise or lower the signal. A digest of the protocol:
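RT-PCR/capillary electrophoresis readout of reporter mRNA, 24 h post-dosing, in HepG2 cells transfected with multiplexed cis-regulated reporter constructs. Gain or loss of signal fitted bidirectionally against DMSO baseline.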

For test [20], the target named is Heat shock factor protein 1 (Homo sapiens) (UniProt Q00613). Description: ATG_HSE_CIS: Attagene CIS-FACTORIAL HepG2 Assay for human Heat Shock Transcription Factor 1 (HSE) (AID 2282953). The conditions noted are these: HepG2 HSE cis-reporter, Attagene RNA transcription; actives raise or lower the signal. A digest of the protocol:
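Reporter mRNA induction in HepG2 is measured 24 h after dosing, using transiently transfected multiplexed cis-regulated reporter units. Signal comes from capillary electrophoresis of labelled RT-PCR products, with DMSO as negative control.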

Heat shock factor protein 1 (Homo sapiens), sequence (Q00613 whole entry, looked up): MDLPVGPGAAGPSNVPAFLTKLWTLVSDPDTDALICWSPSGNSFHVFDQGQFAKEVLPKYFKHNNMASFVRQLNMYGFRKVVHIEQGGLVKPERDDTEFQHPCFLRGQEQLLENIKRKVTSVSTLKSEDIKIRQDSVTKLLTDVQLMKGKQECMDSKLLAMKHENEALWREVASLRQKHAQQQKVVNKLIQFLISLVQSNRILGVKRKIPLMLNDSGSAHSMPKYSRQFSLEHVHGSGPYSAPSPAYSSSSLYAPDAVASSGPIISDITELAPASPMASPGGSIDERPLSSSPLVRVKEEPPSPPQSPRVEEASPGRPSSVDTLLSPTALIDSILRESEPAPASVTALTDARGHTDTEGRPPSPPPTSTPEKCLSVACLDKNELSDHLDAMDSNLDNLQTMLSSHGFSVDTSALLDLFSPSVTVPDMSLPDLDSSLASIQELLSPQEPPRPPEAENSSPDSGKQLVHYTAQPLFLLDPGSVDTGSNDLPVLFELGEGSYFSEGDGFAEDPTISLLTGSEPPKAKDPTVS
Bile acid receptor (Homo sapiens), sequence (Q96RI1 whole entry, looked up): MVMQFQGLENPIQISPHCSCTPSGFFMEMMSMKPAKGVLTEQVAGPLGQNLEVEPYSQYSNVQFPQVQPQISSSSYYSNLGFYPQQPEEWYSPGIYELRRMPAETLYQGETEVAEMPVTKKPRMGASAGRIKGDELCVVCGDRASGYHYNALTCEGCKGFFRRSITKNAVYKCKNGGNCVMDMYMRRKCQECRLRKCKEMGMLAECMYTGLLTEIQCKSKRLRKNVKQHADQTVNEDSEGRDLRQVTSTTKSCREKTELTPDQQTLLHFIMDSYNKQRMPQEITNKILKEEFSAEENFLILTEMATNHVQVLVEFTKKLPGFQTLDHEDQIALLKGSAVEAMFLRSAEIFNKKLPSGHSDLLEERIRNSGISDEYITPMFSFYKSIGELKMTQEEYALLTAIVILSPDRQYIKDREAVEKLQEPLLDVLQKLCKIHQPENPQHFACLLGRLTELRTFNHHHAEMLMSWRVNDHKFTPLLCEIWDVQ
Hypoxia-inducible factor 1-alpha (Homo sapiens), sequence (Q16665 whole entry, looked up, the tested form may be a part): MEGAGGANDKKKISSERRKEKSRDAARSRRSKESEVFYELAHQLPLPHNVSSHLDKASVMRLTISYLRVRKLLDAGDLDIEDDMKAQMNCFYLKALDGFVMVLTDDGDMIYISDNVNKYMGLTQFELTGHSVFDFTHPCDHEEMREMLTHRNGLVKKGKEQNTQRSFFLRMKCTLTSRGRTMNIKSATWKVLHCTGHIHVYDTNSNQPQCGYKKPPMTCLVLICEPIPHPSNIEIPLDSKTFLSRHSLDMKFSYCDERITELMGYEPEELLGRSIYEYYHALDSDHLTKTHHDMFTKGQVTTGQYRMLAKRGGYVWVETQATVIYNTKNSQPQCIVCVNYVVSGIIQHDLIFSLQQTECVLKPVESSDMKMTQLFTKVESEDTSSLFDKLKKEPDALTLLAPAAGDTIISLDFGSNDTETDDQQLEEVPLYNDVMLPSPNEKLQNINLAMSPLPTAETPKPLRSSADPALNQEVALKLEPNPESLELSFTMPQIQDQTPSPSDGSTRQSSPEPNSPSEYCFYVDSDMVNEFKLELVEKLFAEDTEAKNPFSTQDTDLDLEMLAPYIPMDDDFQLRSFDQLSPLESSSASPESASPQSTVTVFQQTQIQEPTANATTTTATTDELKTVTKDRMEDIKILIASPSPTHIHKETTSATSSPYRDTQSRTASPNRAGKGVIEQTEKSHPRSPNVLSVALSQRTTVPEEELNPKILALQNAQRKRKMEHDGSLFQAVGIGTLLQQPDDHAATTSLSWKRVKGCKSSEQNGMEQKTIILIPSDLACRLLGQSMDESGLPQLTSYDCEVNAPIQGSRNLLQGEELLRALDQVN
Hepatocyte nuclear factor 3-beta (Homo sapiens), sequence (Q9Y261 whole entry, looked up): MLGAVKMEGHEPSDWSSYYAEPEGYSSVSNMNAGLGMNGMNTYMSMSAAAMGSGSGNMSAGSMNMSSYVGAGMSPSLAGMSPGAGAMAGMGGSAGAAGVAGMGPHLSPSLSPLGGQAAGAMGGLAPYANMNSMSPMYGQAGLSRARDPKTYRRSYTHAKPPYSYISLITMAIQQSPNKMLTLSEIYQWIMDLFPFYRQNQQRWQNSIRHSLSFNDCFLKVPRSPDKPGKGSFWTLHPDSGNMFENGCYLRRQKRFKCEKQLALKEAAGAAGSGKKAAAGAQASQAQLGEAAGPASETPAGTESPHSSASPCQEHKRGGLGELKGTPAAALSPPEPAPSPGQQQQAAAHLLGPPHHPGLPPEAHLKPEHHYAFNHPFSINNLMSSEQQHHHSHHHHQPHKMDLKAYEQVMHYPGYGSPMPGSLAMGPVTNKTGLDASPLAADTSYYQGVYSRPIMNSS
Transcription factor E2F1 (Homo sapiens), sequence (Q01094 whole entry, looked up): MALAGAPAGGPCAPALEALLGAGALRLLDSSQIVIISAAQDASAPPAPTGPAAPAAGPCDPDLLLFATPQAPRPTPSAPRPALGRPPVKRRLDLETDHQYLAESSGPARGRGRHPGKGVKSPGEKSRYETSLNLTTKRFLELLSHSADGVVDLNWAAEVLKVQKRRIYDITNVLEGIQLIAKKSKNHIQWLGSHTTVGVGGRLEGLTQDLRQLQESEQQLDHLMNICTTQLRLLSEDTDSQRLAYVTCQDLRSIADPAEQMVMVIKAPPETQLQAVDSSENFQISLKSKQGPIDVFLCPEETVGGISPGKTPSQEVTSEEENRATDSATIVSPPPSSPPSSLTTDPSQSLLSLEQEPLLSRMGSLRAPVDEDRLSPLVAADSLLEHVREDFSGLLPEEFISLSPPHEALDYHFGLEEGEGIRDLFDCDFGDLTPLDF
Hepatocyte nuclear factor 6 (Homo sapiens), sequence (Q9UBC0 whole entry, looked up, the tested form may be a part): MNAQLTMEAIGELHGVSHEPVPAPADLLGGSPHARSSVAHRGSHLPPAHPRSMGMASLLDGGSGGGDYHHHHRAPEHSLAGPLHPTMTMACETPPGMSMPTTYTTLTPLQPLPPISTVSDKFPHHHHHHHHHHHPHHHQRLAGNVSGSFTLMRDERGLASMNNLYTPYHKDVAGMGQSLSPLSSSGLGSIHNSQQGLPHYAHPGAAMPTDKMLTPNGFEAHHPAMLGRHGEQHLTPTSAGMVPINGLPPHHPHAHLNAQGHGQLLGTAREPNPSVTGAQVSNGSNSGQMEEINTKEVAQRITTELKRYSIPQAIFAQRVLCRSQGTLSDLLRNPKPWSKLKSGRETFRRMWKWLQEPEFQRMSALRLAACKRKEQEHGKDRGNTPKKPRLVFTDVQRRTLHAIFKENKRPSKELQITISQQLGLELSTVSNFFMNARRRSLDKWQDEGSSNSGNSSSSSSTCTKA

The AC50 is the midpoint of the concentration-response curve, whichever way the signal moves. With `O=C(O)/C=C/c1ccccc1`, the outcome in [1], in test [2], in test [3], in test [4], in [5] and in [7] was inactive. Besides, the outcome in test [8], in [9], in test [10], in test [11], in test [12] and in test [13] was inactive. For the same compound, the compound was classed as inactive in test [14], in [15], in test [16], in test [17], in [18] and in test [19]. Further, in test [6], the AC50 is 42.5 µM (active).

In the case of `CN(C)c1ccc2nc3ccc(=[N+](C)C)cc-3sc2c1`, the compound was classed as inactive in test [1], in [3], in test [4], in test [5], in test [6] and in test [7]. The compound was classed as inactive in test [8], in [9], in [10], in test [11], in test [12] and in [13]. Further, the call in test [15], in test [16], in [18], in test [20] and in test [19] was inactive. Besides, the values for the AC50 in [2], in test [14] and in [17] were 16.7 µM (active), 41.6 µM (active) and 0.766 µM (active), respectively.

As for `CCCCCC(=O)OCC`, the call in test [1], in test [2], in test [3], in test [4], in test [5] and in test [6] was inactive. The compound was called inactive in test [7], in test [8], in test [9], in test [10], in test [11] and in test [12]. Also, the result in [13], in [14], in test [15], in test [16], in test [17] and in test [18] was inactive. Also, the outcome in [20] and in test [19] was inactive.

`COc1ccc(C(=O)c2ccccc2)c(O)c1`: the result in test [1], in [2], in [3], in [5], in [7] and in [8] was inactive. Moreover, the compound was called inactive in test [9], in test [10], in [11], in test [13], in test [14] and in test [15]. In addition, the outcome in [16], in test [18] and in test [20] was inactive. The half-maximal activity concentration (AC50) in test [4] was 85.1 µM (active); in test [6], 5.69 µM (active); in test [12], 151 µM (active); in test [19] it was 130 µM (active).

These data come from PubChem BioAssay (EPA / NIEHS).
